From PubChem BioAssay (NCI) come the findings set out here.

The panel holds about 83,000 compounds, 20% with a hit somewhere; the sample as a whole holds those more often.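 Results are percent growth after 48 hours of single-concentration exposure. 100 means growth as in untreated cells, lower positive values show inhibition; negative values down to -100 show cell death.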 A number with no mark means an inactive call. The source made the active and inactive calls. How the source made its calls: active means growth percent below 10; inactive means the rest.

Holding throughout (assay): NCI-60 one-dose screen, 48 h (100 = growth as untreated, 0 = no growth, -100 = all killed)
What all share (conditions): 10 µM unless noted

Experiment [1] relates to HCT-15 colon.
For experiment [2], the system named is HT29 colon.
Experiment [3] concerns SNB-75 CNS.
The test system of experiment [4] is SNB-19 CNS.
The test system of experiment [5] is U251 CNS.
In experiment [6] the test system is PC-3 prostate.
The test system of experiment [7] is SK-MEL-5 melanoma.
The test system of experiment [8] is UACC-62 melanoma.
Experiment [9] relates to LOX IMVI melanoma.
In experiment [10] the test system is SK-MEL-28 melanoma.
The test system of experiment [11] is SK-MEL-2 melanoma.
For experiment [12], the system named is SN12C renal.
Experiment [13] concerns UO-31 renal.
Experiment [14] relates to ACHN renal.
Experiment [15] has as its system CAKI-1 renal.
Experiment [16] has as its system A498 renal.
Experiment [17] concerns CCRF-CEM leukemia.
Experiment [18] concerns MOLT-4 leukemia.
Experiment [19] concerns EKVX NSCLC.
The subject of experiment [20] is TK-10 renal.

As to `COc1ccc(NC(=O)CSc2nc3ccc(Cl)cc3c(=O)n2-c2ccccc2C(F)(F)F)c(OC)c1OC`, the growth in experiment [1] was 97.8%; in [2], 97.3%; in experiment [3] it was -17.3% (active); in [4], 68.1%; in experiment [5], 58%; in experiment [6], 75.1%. Besides, the growth was 89.7% in experiment [7]; 68.7% in experiment [8]; 88% in experiment [9]; 92.1% in experiment [10]; 53.3% in experiment [11]; 80.1% in experiment [12]. For the same compound, the growth in experiment [13] was 77.6%; in experiment [14] it was 61.2%; in experiment [15] it was 78.4%; in [16], 78.3%; in [17], 33.7%; in experiment [18] it was 106%.

As to `COc1ccc(-c2cn[nH]c2-c2cc(OC)c3c(c2)OCO3)cc1`, the growth was 18.6% in [1]; 5.01% (active) in experiment [2]; -12.9% (active) in experiment [3]; 41.7% in [4]; 9.27% (active) in experiment [5]; 11.1% in experiment [6]. The growth in experiment [7] is 32%; in experiment [8] it was 15.8%; in experiment [9], 22.8%; in [10], 39.4%; in experiment [11] it was -9.32% (active); in experiment [12] it was 34%. In addition, the growth is 27.8% in experiment [13]; 39.5% in [14]; 24.9% in experiment [15]; -18.8% (active) in experiment [16]; 2.12% (active) in [17]; 3.98% (active) in experiment [18].

Consider `COc1cccc(/C=C/c2c(C(=O)O)cccc2[N+](=O)[O-])c1OC`, for which the growth in experiment [1] was 103%; in experiment [2] it was 104%; in experiment [3] it was 89.3%; in experiment [4], 105%; in experiment [5] it was 95.9%; in [6] it was 96.8%. Moreover, the growth in [7] is 106%; in [8], 109%; in [9], 99.2%; in experiment [10] it was 109%; in [11], 102%; in experiment [12] it was 103%. Also, the growth was 87.1% in experiment [13]; 100% in experiment [14]; 94.2% in experiment [15]; 88.4% in experiment [16]; 101% in experiment [17]; 96.1% in experiment [18].

Take `COc1ccc(C2NC3=C(CCCC3)C(C#N)(C#N)C2(C#N)C#N)cc1` (configuration not stated): the growth in [1] is 65.9%; in experiment [2] it was 79.9%; in experiment [3] it was 88.6%; in experiment [4], 88.5%; in [5], 107%; in experiment [6], 104%. For the same compound, the growth in [7] was 101%; in experiment [8] it was 75.4%; in [9] it was 91.8%; in experiment [11], 98.8%; in experiment [19] it was 88.2%; in [12], 88.7%. In addition, the growth in experiment [13] was 75.7%; in experiment [20], 79.7%; in [14] it was 37.1%; in experiment [15] it was 78%; in experiment [16] it was 111%; in experiment [17], 7.38% (active). In addition, in experiment [18], the growth was 9.29% (active).

As to `CC(Br)C(Br)c1cc2c(cc1Br)OCO2` (configuration not stated), the growth in experiment [1] is 101%; in experiment [2], 96%; in experiment [3], 78.2%; in [4] it was 111%; in [5] it was 93.1%; in [6], 79.2%. Also, the growth is 104% in experiment [7]; 108% in [8]; 96.2% in [9]; 91.4% in experiment [11]; 93.8% in [19]; 110% in [12]. For the same compound, the growth in [13] was 90.7%; in experiment [20] it was 96.6%; in [14], 93.2%; in [15], 84%; in experiment [17], 99.6%; in [18], 94.7%.

Consider `Nc1c(C(=O)c2ccc(F)cc2)sc2nc3c(cc12)CCCC3`, for which the growth in [1] is 58.4%; in [2] it was 66%; in experiment [3], 85.8%; in [4], 95.4%; in experiment [5] it was 79.4%; in experiment [6], 80.7%. The growth in experiment [7] was 89.2%; in experiment [8], 75%; in experiment [9], 75.8%; in experiment [10], 76.8%; in [11] it was 67.7%; in experiment [12] it was 82.5%. Further, the growth in [13] is 75.3%; in [14] it was 96.6%; in [15], 84.6%; in experiment [16], 56.2%; in experiment [17], 77.9%; in experiment [18] it was 66.6%.

As for `Cc1cc(C)c(NC(=O)c2sc3nc4c(cc3c2N)CN(Cc2ccccc2)CC4)c(C)c1`, the growth in experiment [1] is 21.7%; in experiment [2], 7.19% (active); in experiment [3] it was 7.64% (active); in experiment [4] it was 42.9%; in experiment [5], 32.9%; in experiment [6], 22%. Further, the growth is 26.1% in experiment [7]; 24.5% in [8]; 38.7% in experiment [9]; 57.1% in experiment [10]; 24% in experiment [11]; 23.9% in experiment [12]. Besides, the growth in experiment [13] is 26.5%; in [20], 67.6%; in experiment [14], 45.7%; in [18], 25%.

With `CCN(CC)P(=O)(N(CC)CC)N(CCCSC/C=C(\C)CC/C=C(\C)CCC=C(C)C)CCCN1CCN(C)CC1`, the growth in experiment [1] was 93.2%; in experiment [2] it was 98.9%; in [3], 93%; in experiment [4], 92.8%; in experiment [5], 101%; in experiment [6], 95.5%. Moreover, the growth is 100% in [7]; 94.2% in [8]; 81.3% in experiment [9]; 107% in experiment [10]; 118% in [11]; 92.9% in experiment [12]. Further, the growth in [13] was 92.8%; in [14], 119%; in experiment [15], 89.9%; in experiment [16] it was 77.2%; in experiment [17], 87.2%.
